# Pf apPOL block: Pf-apPOL DNA polymerase inhibition; Recombinant Pf-apPOL, molecular beacon fluorescence, 1.5 h; inhibition, % at 10 µM; 210,000 tested, 0.25% active; AID 1794808
# mHTT-CaM PPI inh: disrupts binding of mutant huntingtin to calmodulin. AID 1671202. 190,000 tested, 3.6% active. inhibition, % at 15 µM. P42858. AlphaScreen His-mHTT/GST-CaM binding, luminescence;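 note: 0% = both proteins with DMSO and 100% = one protein alone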
# The depositor's hits bear a star; nt = not tested or not shown; + = active, no number; ! = a repeat was not active. Only some compounds are listed: those with a hit (about 3.6% of all), similar ones and a draw of the others. Cut-off read from the data, not from the text of the source: active = inhibition above about 50%; inactive = the rest.
SMILES,Pf apPOL block,mHTT-CaM PPI inh
COc1ccc(C2CC(=O)Nc3n[nH]c(-c4ccccc4)c32)cc1 (configuration not stated),-2,-1
O=C(CS(=O)(=O)Cc1ccccc1)Nc1nc(-c2cc3ccccc3o2)cs1,-6,1
CCOc1ccc(C2OC(=O)Cc3cc(OCC)c(OCC)cc32)cc1OCC (configuration not stated),0,7
Cc1ccc2c(c1)N(Cc1cccc(C(=O)N3CCOCC3)c1)C(=O)CO2,-5,3
Cn1ccc2c(N3CCCCC3)cc3c(c21)C1CCC3C1 (configuration not stated),-5,78*
O=c1[nH]c2ccccc2nc1C=C(O)c1ccco1,-8,-4
CC(=O)Nc1ccccc1NC(=O)c1cccc(F)c1,-2,-1
CCN(CC)c1ccc(Nc2nc(-c3c(C)nc4sccn34)cs2)cc1,0,93*
COc1ccccc1C(=O)N1CCc2c(c(C(=O)NCc3ccc(F)cc3)nn2C)C1,-12,71*
Cc1onc(-c2c(Cl)cccc2Cl)c1C(=O)NCc1ccc2c(c1)OCO2,-3,4
COc1ccc(O)c(C(=O)CC(=O)c2ccccc2)c1,2,50*
Cn1c(C(=O)N2CCOCC2)cc2c1CCN(Cc1ccccc1)C2,-1,1
O=C(O)CN1C(=O)/C(=C\c2ccco2)SC1=S,nt,3
CC1=C(C(=O)Nc2ccc(C)cn2)C(c2ccccc2)C2=C(CCCC2=O)N1 (configuration not stated),51*,2
O=C(c1ccc(Cn2c(=O)[nH]c3ccccc3c2=O)cc1)N1CCc2ccccc2C1,-6,60*
C[n+]1ccc(/C=C/c2ccc3c(c2)OCO3)c2ccccc21,-13,8
O=C(Nc1cccc(-c2ccc(N3CCCC3)nn2)c1)c1cc(-c2cccs2)[nH]n1,1,99*
CC(C)(C)c1cc(CCC(=O)NNC(=S)NC(=O)c2ccccc2)cc(C(C)(C)C)c1O,-271,58*
NC(=O)c1c(N)sc2c1CCC2,-9,nt
N=C1S/C(=C\c2ccc(-c3ccc(Cl)c(C(=O)O)c3)o2)C(=O)N1c1nccs1,7,99*
CCC(=O)Nc1cccc(-c2noc(C3CCCN(C(=O)c4ccccc4C)C3)n2)c1 (configuration not stated),-4,5
O=C1OCCN1C(=O)[C@H]1[C@H](c2ccc([N+](=O)[O-])cc2)C(c2ccccc2)=NN1c1ccccc1,-1,47
O=C(NCc1cccnc1)/C(=N\O)c1ccccn1,11,+
O=C(NCc1ccc(F)cc1)N1CCn2cccc2C1Cc1ccccc1 (configuration not stated),-5,22
CCN1CCN(Cc2c(O)ccc3c2OC(=Cc2c[nH]c4ccccc24)C3=O)CC1,-6,54*
SMILES,Pf apPOL block,mHTT-CaM PPI inh
O=S(=O)(c1ccc(F)cc1)N1CCN(Cc2ccc3c(c2)OCO3)CC1,-9,1
COc1ccc(OC)c(C=C2Oc3c(ccc4c3CN(Cc3ccco3)CO4)C2=O)c1,-8,16
CCCCN1C(=O)C(C)(C(=O)NC2CCCCCC2)Oc2cccnc21 (configuration not stated),-1,-13
COc1ccccc1C1CC(c2ccc(F)cc2)=NN1C(=O)CN1CCC(C)CC1 (configuration not stated),-4,93*
CC1(C)CC(=O)C2=C(C1)N=C1c3ccccc3C(=O)C1C2c1cc(Br)ccc1O (configuration not stated),-5,59*
Cn1cc(C(=O)N2N=CCC2(O)C(F)(F)F)cn1 (configuration not stated),nt,4
Cc1c(C)n(CC(O)CNc2ccc(Cl)cc2)c2ccccc12 (configuration not stated),2,100*
CC(=O)N1CCC(n2c(C)nc(C(=O)NCc3cccc(Cl)c3)c2C)CC1,1,3
COc1cc(-c2nc3ccccn3c2N=Cc2ccccc2)ccc1O,-6,38
CCCN1CCN(c2ccc(-c3nc(-c4ccc(C)cc4)no3)cn2)CC1,-3,-2
CC(C)C(O)(C#CCN(CCO)CCO)c1ccccc1 (configuration not stated),-15,1
CC(C)NC(=O)Cn1ccc2sccc2c1=O,0,-4
NC(=O)c1ccccc1N=Cc1ccc([N+](=O)[O-])o1,1,4
COc1ccc(S(=O)(=O)N2CCC(CN3CCC(C)CC3)CC2)cc1Cl,-2,-9
CC(=O)CSc1sc2c(O)cc(=O)[nH]c2c1C#N,nt,4
O=C(c1cc2cn(C3CC3)cc2s1)N1CCOCC1,-5,5
Cc1ccc(-n2nc3c(c2NC(=O)c2ccco2)CSC3)c(C)c1,-10,52*
O=[N+]([O-])c1ccc(O)c(C=Nc2ccc(Nc3ccccc3)cc2)c1,-3,19
CCCn1c(-c2ccc(S(=O)(=O)N3CCOCC3)cc2)csc1=Nc1ccccc1,-8,18
O=C1OC(c2ccccc2Br)=N/C1=C\N1CCCCC1,-2,15
NC(=O)C1CCN(Cc2cc3c(cc2[N+](=O)[O-])OCO3)CC1,-2,5

# Assay outcomes from PubChem.
